Activation data for 93 molecules are collected here from PubChem BioAssay AID1304 (The Scripps Research Institute Molecular Screening Center, 2008).

Several values for one entry are separate records, joined by “and”; a condition that tells them apart may be missing. Equal entries are not always repeated. Out of some 220,000 compounds screened, about 800 (0.36%) were called active. This is one part of a sample in which actives are shown more often than they occur. Rule as the data show it: active = activation above about 33% (passing the limit was not always enough); inactive = the rest.

This experiment deals with Neuropeptide Y receptor type 1 (Homo sapiens) (UniProt P25929). Kind of experiment: activation enhancers of human NPY-Y1 – cell-based, primary screen (AID 1304).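 Also: cells stimulated with NPY at EC10 then isoproterenol at EC100; 0% = low agonist plus stimulus and 100% = saturating agonist plus stimulus.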 The note with it: NPY-Y1 expressing cells, potentiator/agonist activation; at 3.6 µM; hits give high values.
Neuropeptide Y receptor type 1 (Homo sapiens), sequence (P25929 whole entry, looked up): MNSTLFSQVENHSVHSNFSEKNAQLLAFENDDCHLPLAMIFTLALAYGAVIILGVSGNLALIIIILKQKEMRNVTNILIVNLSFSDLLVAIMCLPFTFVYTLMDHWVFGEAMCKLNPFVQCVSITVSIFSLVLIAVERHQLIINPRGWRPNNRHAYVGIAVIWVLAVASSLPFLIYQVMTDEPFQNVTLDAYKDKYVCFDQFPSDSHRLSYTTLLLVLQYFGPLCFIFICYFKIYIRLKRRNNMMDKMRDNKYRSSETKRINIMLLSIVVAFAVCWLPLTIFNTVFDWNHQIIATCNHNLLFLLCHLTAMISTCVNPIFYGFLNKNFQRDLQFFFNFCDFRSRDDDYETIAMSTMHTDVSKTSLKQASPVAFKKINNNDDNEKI
As for `CSc1ccccc1C(=O)NCc1ccccc1`, the activation is 1.48% (inactive).
In the case of `CC1CCCCC1NC(=O)CN1CCC(O)(c2ccc3c(c2)OCO3)CC1` (stereo not drawn), the activation is 3.89% (inactive).
Regarding `COC(=O)c1ccc(NC(=O)CN(c2ccc(C)cc2)S(=O)(=O)c2c(C)n[nH]c2C)cc1`, the activation is 38.8% (active).
`CC1CCN(C2=NC(=O)/C(=C/c3cn[nH]c3-c3ccccc3)S2)CC1`: the activation is 1.73% (inactive).
As to `CC(=O)O[C@]1(C(C)=O)CC[C@H]2[C@@H]3C=C(C)C4=CC(=O)CC[C@]4(C)[C@H]3CC[C@@]21C`, the activation was -14.5% (inactive) and 5.59% (inactive).
To `CC(C)NC(=O)c1ccc(Sc2ccccc2)c([N+](=O)[O-])c1` belongs 4.46% (inactive); to `O=C(Nc1ccc2c(c1)CCC2)c1cccc(S(=O)(=O)Nc2ccccc2Cl)c1`, 54.9% (active); to `O=C(O)/C=C/C(=O)Nc1ccc(F)cc1F`, -9.35% (inactive).
For `O=C(N/N=C/c1ccc([N+](=O)[O-])o1)c1cccc(S(=O)(=O)N2CCOCC2)c1`, the activation is -11.9% (inactive).
As to `O=C(CN1C(=O)CC(c2ccccc2)S(=O)(=O)c2ccccc21)NC1CCCC1` (stereo not drawn), the activation was -1.33% (inactive).
On to `COc1cc(N2C(=O)CC3(CCCC3)CC2=O)cc(OC)c1OC`, for which the activation is -14.9% (inactive).
For the molecule `O=C(c1cccs1)N1CCN(C(=O)N2CCOCC2)CC1`, the activation was 112% (active).
As for `O=c1c(/C=N/O)coc2ccc(Cl)cc12`, the activation is 19.5% (inactive).
To `O=C(CSc1nnc(-c2ccncc2)n1-c1ccc(Cl)cc1)Nc1ccc(C(=O)O)cc1` belongs -5% (inactive); to `O=C(Nc1ccccc1C(F)(F)F)c1cc(-c2ccc(O)cc2)on1`, 42.6% (active); to `CN(c1ccccc1)S(=O)(=O)c1cccc(NC(=O)Cc2c(F)cccc2Cl)c1`, -12% (inactive).
On to `Cc1coc2c(O)cc3c(c12)OC1(N2CCCCC2)C(=O)NCCCC31` (stereo not drawn), for which the activation was 90.8% (active).
On to `O=C(CN1CCN(c2ccc(O)cc2)CC1)Nc1cc(S(=O)(=O)N2CCOCC2)ccc1Cl`, for which the activation is -5.24% (inactive).
To `CC(O)CNCCOc1cccc(Oc2ccccc2)c1` (stereo not drawn) belongs -10% (inactive); to `COCCNC(=O)/C(C#N)=C/c1nc(N(C)C)n(-c2ccc(F)cc2)c1Cl`, 0.95% (inactive); to `COc1ccc2[nH]c(=S)cc(C)c2c1`, -18.7% (inactive).
With `Cc1cc(NC(=O)COC(=O)COc2ccc(Cl)cc2C)c([N+](=O)[O-])cc1C`, the activation was -0.92% (inactive).
For the molecule `CCCc1nc2oc3c(=O)[nH]cnc3c2c2c1COC(C)(C)C2`, the activation is 8.17% (inactive).
To `Cc1ccc(NC(=O)CCOc2ccccc2)cc1S(=O)(=O)Nc1ccccc1Cl` belongs 21.9% (inactive).
For `CC(C)OP(=O)(OC(C)C)C(Nc1ccccc1)c1cccc([N+](=O)[O-])c1` (stereo not drawn), the activation was 6.2% (inactive).
With `CCOc1ccc(C2NC(=S)NC3=C2CCc2ccccc23)cc1` (stereo not drawn), the activation was 10.5% (inactive).
To `Cc1noc(COc2ccccc2OCc2onc(C)c2Cl)c1Cl` belongs -31.2% (inactive); to `Cc1ccccc1OCC(O)CN1CCN(c2ccccn2)CC1` (stereo not drawn), 29.6% (inactive); to `Nc1nc(O)c(CC(=O)O)s1`, -3.67% (inactive).
The value for `COc1ccc(NC(=O)c2nc(-n3nc(C)cc3C)ccc2Cl)cc1Cl` was 9.04% (inactive).
Regarding `O=c1c(-c2ccccc2)coc2cc(O)ccc12`, the activation is 2.99% (inactive).
Turning to `Cc1nccn1CCC1CCCCN1C(=O)CCc1nnc(-c2ccsc2)o1` (stereo not drawn), the activation was 5.94% (inactive).
On to `O=C(Nc1ccc(Cl)cn1)c1ccc2c(c1)OCCO2`, for which the activation was -6.11% (inactive).
To `CS(=O)(=O)n1nc(-c2ccco2)nc1N` belongs -9.25% (inactive); to `Cc1ccc(C)c(NC(=O)CSc2nc3c(oc4ccccc43)c(=O)n2-c2ccccc2)c1`, -11.9% (inactive).
The value for `CC(C)(O)C#Cc1ccc(C(=O)N2CCC(C(N)=O)(N3CCCCC3)CC2)cc1` was 4.73% (inactive); that for `C=CCOc1ccc(/C=C2\SC(=S)N(CCC(=O)O)C2=O)cc1` was 6.81% (inactive); that for `COc1ccccc1OCCNC(=O)c1cc([N+](=O)[O-])cc([N+](=O)[O-])c1` was 1.67% (inactive).
`O=C(/C=C/c1cnc2ccccc2n1)NC1CCCCCC1`: the activation was -3.45% (inactive).
The value for `O=S(=O)(Nc1ccccn1)c1cccc(S(=O)(=O)c2ccc(Cl)cc2)c1` was -10.4% (inactive); that for `CC1=C/C(=N\OS(=O)(=O)c2ccccc2)C=CC1=O` was 44.8% (active).
To `Cn1nc(C(F)(F)F)cc1C(=O)O` belongs -6.07% (inactive); to `CC(C)(C)CC(C)(C)NCC(O)COCCOc1ccc(Br)cc1` (stereo not drawn), -16.3% (inactive).
The value for `Cc1cnc(C(=O)OCC(=O)N2CCc3ccccc32)cn1` was -19.3% (inactive).
Consider `CCCCCCCCc1c(O)nc(-n2[nH]c(C)c(CCO)c2=O)[nH]c1=O`, for which the activation is 11.5% (inactive).
As for `CSc1nc(-c2ccco2)nn1C(=O)CCc1ccccc1`, the activation was -13.4% (inactive).
To `COC(=O)C1=C(C(=O)OC)C2(OC1c1ccc(Br)cc1)C(=O)c1ccccc1C2=O` (stereo not drawn) belongs 2.63% (inactive); to `S=C(NCc1ccc2c(c1)OCO2)NCc1ccco1`, -4.25% (inactive); to `O=C1c2cccc3cccc(c23)N1CN1CCN(c2ccccn2)CC1`, 11.2% (inactive).
The value for `Cc1ccn(-c2cccc(-n3ccc(C)n3)n2)n1` was -27.2% (inactive); that for `CC(=O)c1cccc(NC(=O)Nc2ccc(C)cc2)c1` was -1.32% (inactive); that for `CCNS(=O)(=O)c1ccc(NC(=O)Nc2cccc(OC)c2)cc1` was 13.3% (inactive).
With `Cc1ccccc1NCC(=O)N/N=C\c1ccc([N+](=O)[O-])s1`, the activation is 39.4% (active).
The value for `COc1ccccc1C(c1nnnn1C(C)(C)C)N1CCN(Cc2ccccc2)CC1` (stereo not drawn) was -17.5% (inactive); that for `O=C(Nc1ccccc1)Nc1ccc(C(F)(F)F)cn1` was 5.1% (inactive); that for `O=C(Nc1cccc(S(=O)(=O)N2CCCCC2)c1)c1ccc2c(c1)OCO2` was -8.28% (inactive).
On to `CCCCN1C(=S)NC[C@@H]1C(C)CC` (stereo partly drawn), for which the activation was -11.4% (inactive).
For `CN(C)Cc1c(O)ccc2occ(C(O)c3ccccc3)c12` (stereo not drawn), the activation was 105% (active).
The value for `O=C(/C=C/c1ccc(OCc2c(F)cccc2Cl)cc1)N1CCOCC1` was -15.1% (inactive); that for `Cc1cc(C)cc(OCC(=O)NCc2cc(C)nc3ccccc23)c1` was 0.39% (inactive).
As for `CC(C)(C)N(Cc1ccccc1)C(=O)COC(=O)CCc1c[nH]c2ccccc12`, the activation was -4.21% (inactive).
The value for `O=c1oc(-c2ccco2)nc2sc3c(c12)CCCCC3` was 9.25% (inactive); that for `COC(=O)c1sc(C(F)(F)F)c(-c2ccccc2)c1S(=O)(=O)N(C)C` was 5.29% (inactive).
Regarding `Cc1coc2cc3oc(=O)c(CCC(=O)O)c(C)c3cc12`, the activation is -7.91% (inactive).
To `CCOC(=O)c1cccc(NC(=O)CN(c2ccc(C)cc2)S(=O)(=O)c2c(C)noc2C)c1` belongs 18.8% (inactive).
Turning to `Cc1ccc(NC(=O)Nc2cccc(C(F)(F)F)c2)nc1`, the activation is 1.1% (inactive).
The value for `CC(C)(C)C(=O)NNC(=O)c1ccc(Oc2cc(Cl)cc(Cl)c2)o1` was -7.64% (inactive).
The value for `COc1ccc(C2c3[nH]c4ccccc4c3CCN2CCCn2cccn2)cc1C` (stereo not drawn) was -23.6% (inactive); that for `NC(=O)CC[C@@H]1NC(=O)[C@H](CO)NC(=O)c2cc([N+](=O)[O-])cc(I)c2NCC[C@@H](C(N)=O)NC1=O` was -22.3% (inactive); that for `CCOC(=O)C1(CC2CCCCO2)CCN(Cc2nc(-c3cccs3)oc2C)CC1` (stereo not drawn) was 1.86% (inactive).
The value for `CCC(C)Cn1c(O)cc2nn(-c3nc4ccccc4s3)c(=O)c-2c1C` (stereo not drawn) was 13.9% (inactive).
In the case of `COc1ccccc1OCCNCC(O)COc1cccc2[nH]c3ccccc3c12` (stereo not drawn), the activation is 107% (active) and 106% (active).
The value for `COc1ccccc1N(C)S(=O)(=O)c1ccc(Cl)c(C(=O)N2CCC(C(N)=O)CC2)c1` was 29.7% (inactive); that for `Cc1ccc(NC(=S)N2CCCC(c3ccccc3)=N2)cc1` was -12% (inactive); that for `O=C(NC(=S)N1CCc2ccccc21)c1ccco1` was 5.18% (inactive).
As for `Cc1ccc(C(=O)Nc2nnc(-c3cccs3)s2)cc1C`, the activation is 19.3% (inactive).
To `CCN(CC)CC(=O)c1c[nH]c2ccc(OC)cc12` belongs -5.01% (inactive); to `Cc1ccccc1-n1nnc2c(=O)oc3ccccc3c21`, 65.8% (active).
The value for `Cc1ccccc1NC(=O)NNC(=O)OC(C)(C)C` was -4.21% (inactive); that for `C#CCOCCOCCOCCNc1nc(N2CCN(C(=O)C(Cc3ccc(O)cc3)n3cc(C(N)CC(C)C)nn3)CC2)nc(N2CCN(C(=O)C(Cc3ccc(O)cc3)n3cc(C(N)C(C)CC)nn3)CC2)n1` (stereo not drawn) was 11.7% (inactive); that for `Cc1cc(C)c(NC(=O)C[N+](C)(C)CC(O)COc2cccc3ccccc23)c(C)c1` (stereo not drawn) was 86.4% (active).
In the case of `Cn1cnnc1SCC(=O)NNC(=O)COc1ccc(Br)cc1`, the activation was -5.38% (inactive).
As for `CC(=O)Nc1ccc(NC(=O)C(C)n2c3ccccc3c3nc(=O)cc(C)n32)cc1` (stereo not drawn), the activation is -7.92% (inactive).
On to `CC(=O)Nc1ccc(S(=O)(=O)NCCc2ccccc2)cc1`, for which the activation was -20.2% (inactive).
The value for `CCC(CC)C(=O)N1CCN(c2cccc(C)c2C)CC1` was -14.7% (inactive); that for `O=C(CC1SCCNC1=O)Nc1ccc(Cl)c(Cl)c1` (stereo not drawn) was 8.97% (inactive); that for `CC1=C/C(=N\S(=O)(=O)c2ccccc2)C(C(C)C)=CC1=O` was 2.13% (inactive).
Take `S=c1[nH]nc(-c2cc(-c3ccsc3)n[nH]2)n1-c1ccccc1`: the activation was -8.71% (inactive).
To `CC(=O)Nc1ccc(OC(=O)COc2ccc(Br)cc2)cc1` belongs -18.4% (inactive); to `O=C1/C(=C/c2coc3ccc(O)cc3c2=O)SC(=S)N1c1ccccc1`, 47% (active); to `Cc1nnc(SCC2=C(C(=O)O)N3C(=O)C(NC(=O)Cn4nc(C)c(Cl)c4C)C3SC2)s1` (stereo not drawn), -9.62% (inactive).
As for `CCNS(=O)(=O)c1ccc(NC(=O)Nc2cccc(C(F)(F)F)c2)cc1`, the activation is 47.1% (active).
The value for `CC(C)(C)NC(=O)Cn1c(SCC(=O)Nc2nccs2)nc2ccccc21` was -9.44% (inactive).
